# Of roughly 8,800 targets only a part is listed; those with a hit were picked by preference. About 0.5% of all pairs of compound and target were hits. Values without a mark were called inactive.
# Assays:
# Assay in all cases: log2 fold change, soluble protein after heating vs DMSO (PISA); higher = thermal stabilisation; K562 lysate, 10 uM; active = over 0.2 and 3.5 SD of the protein, either way, in both replicates (recomputed)
# [1] = compound: NCC(=O)Nc1ccc(-n2nc(C(F)(F)F)cc2-c2ccc3c(ccc4ccccc43)c2)cc1
# Outline: (§1)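 Dounce homogenisation of K562 pellets in PBS pH 7.4 with 1 mM MgCl2 produced a crude extract, used at 1 mg/mL protein. Exposure to 10 μM compound lasted 30 min, and aliquots were then heated for 3 min across 48°C-58°C, pooled and brought to 0.5% NP-40 at 4°C. The supernatant after 21,000xg for 90 min was quantified by TMTpro 16plex LC-MS/MS with channel sums equalised. Duplicate values are given as log-two fold change in thermal stability relative to solvent controls.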
# [2] = compound: O=C(CCCCCCC(=O)Nc1ccccc1)NO [vorinostat]
# Outline: as §1
# [3] = compound: O=C(O)c1ccc2c(c1)nc(Nc1cccc(Cl)c1)c1ccncc12 [silmitasertib]
# Outline: as §1
# [4] = compound: O=C1NC(=O)C(c2cnc3ccccn23)=C1c1cn2c3c(cc(F)cc13)CN(C(=O)N1CCCCC1)CC2
# Outline: as §1
# [5] = compound: c1cn2cc(-c3ccc4cn[nH]c4c3)nc(Nc3ccc(N4CCOCC4)cc3)c2n1 [entospletinib]
# Outline: as §1
# Chain of UniProt O94906 (O94906 whole entry, looked up): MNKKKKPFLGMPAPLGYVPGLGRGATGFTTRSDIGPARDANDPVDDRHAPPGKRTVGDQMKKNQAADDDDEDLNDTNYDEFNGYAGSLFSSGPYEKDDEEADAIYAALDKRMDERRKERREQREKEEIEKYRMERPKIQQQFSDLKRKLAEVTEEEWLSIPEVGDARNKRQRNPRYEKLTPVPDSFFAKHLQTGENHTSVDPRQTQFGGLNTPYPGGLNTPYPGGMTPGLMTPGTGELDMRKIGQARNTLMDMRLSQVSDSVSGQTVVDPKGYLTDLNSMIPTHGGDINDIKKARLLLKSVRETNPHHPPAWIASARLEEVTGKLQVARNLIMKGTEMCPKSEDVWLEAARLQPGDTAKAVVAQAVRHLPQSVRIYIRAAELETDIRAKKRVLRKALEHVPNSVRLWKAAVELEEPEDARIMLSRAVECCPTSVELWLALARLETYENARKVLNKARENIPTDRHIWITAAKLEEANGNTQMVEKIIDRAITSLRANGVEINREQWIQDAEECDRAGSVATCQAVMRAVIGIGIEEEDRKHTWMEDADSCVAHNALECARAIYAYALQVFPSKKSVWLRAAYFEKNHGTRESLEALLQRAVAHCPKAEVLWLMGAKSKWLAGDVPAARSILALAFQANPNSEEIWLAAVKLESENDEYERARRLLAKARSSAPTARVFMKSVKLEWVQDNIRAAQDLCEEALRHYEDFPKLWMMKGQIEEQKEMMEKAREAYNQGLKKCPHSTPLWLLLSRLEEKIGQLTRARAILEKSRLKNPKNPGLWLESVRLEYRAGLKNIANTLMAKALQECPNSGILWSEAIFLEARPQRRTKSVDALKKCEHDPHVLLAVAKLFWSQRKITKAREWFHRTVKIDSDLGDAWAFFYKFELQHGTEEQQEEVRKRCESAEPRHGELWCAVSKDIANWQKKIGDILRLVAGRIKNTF
# Chain of UniProt Q9HAU0 (Q9HAU0 whole entry, looked up): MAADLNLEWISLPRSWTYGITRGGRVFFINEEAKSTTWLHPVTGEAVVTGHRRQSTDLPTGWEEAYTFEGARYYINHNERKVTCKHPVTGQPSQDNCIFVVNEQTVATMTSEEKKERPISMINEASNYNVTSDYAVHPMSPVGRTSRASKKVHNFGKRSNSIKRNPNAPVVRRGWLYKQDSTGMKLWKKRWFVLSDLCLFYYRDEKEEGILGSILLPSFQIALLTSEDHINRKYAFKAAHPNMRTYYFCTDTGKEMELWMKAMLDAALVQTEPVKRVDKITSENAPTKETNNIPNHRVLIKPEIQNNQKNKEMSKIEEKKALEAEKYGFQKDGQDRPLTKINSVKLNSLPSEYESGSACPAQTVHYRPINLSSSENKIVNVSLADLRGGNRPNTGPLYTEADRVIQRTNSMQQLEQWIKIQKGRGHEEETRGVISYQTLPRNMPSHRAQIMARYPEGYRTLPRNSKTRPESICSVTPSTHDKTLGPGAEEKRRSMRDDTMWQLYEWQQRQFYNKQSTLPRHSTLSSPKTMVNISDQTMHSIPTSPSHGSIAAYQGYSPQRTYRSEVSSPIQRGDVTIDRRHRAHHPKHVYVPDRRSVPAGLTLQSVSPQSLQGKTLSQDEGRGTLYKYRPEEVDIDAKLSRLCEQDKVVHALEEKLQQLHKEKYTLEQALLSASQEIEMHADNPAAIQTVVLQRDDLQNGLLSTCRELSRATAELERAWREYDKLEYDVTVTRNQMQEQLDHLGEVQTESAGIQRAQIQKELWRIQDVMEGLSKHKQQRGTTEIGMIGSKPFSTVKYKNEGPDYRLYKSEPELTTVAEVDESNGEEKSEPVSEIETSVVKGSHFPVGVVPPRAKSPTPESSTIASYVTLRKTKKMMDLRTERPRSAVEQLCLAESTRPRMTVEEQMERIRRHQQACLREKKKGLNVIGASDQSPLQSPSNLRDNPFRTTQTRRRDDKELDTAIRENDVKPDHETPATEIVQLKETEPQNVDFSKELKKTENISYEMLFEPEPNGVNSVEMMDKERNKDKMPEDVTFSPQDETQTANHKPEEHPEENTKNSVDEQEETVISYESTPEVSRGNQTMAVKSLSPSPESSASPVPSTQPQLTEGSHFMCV
# Chain of UniProt P48426 (P48426 whole entry, looked up): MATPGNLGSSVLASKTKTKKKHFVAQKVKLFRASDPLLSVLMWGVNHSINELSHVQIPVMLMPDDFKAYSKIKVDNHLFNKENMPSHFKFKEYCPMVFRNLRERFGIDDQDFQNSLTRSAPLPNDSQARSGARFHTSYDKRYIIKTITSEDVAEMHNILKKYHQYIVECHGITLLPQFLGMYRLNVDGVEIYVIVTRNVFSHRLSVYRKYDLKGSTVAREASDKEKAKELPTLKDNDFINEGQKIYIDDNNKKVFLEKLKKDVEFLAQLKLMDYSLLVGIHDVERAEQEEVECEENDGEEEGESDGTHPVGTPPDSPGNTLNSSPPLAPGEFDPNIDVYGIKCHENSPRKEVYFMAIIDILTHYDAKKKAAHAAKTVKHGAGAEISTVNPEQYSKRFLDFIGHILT
# Chain of UniProt Q9BTU6 (Q9BTU6 whole entry, looked up): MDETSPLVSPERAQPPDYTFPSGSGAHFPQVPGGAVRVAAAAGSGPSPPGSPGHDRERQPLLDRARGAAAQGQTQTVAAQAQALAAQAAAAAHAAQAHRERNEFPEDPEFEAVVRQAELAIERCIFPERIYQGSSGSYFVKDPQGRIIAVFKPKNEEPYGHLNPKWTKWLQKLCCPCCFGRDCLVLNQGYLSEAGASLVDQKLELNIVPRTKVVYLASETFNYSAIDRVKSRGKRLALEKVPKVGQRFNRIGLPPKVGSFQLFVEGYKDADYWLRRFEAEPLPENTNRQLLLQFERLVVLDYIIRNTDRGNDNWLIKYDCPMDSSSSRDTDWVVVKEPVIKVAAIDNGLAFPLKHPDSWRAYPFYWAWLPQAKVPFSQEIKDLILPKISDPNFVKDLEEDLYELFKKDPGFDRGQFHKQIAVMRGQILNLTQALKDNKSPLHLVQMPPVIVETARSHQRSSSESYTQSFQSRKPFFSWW
# Chain of UniProt Q9H3S7 (Q9H3S7 whole entry, looked up): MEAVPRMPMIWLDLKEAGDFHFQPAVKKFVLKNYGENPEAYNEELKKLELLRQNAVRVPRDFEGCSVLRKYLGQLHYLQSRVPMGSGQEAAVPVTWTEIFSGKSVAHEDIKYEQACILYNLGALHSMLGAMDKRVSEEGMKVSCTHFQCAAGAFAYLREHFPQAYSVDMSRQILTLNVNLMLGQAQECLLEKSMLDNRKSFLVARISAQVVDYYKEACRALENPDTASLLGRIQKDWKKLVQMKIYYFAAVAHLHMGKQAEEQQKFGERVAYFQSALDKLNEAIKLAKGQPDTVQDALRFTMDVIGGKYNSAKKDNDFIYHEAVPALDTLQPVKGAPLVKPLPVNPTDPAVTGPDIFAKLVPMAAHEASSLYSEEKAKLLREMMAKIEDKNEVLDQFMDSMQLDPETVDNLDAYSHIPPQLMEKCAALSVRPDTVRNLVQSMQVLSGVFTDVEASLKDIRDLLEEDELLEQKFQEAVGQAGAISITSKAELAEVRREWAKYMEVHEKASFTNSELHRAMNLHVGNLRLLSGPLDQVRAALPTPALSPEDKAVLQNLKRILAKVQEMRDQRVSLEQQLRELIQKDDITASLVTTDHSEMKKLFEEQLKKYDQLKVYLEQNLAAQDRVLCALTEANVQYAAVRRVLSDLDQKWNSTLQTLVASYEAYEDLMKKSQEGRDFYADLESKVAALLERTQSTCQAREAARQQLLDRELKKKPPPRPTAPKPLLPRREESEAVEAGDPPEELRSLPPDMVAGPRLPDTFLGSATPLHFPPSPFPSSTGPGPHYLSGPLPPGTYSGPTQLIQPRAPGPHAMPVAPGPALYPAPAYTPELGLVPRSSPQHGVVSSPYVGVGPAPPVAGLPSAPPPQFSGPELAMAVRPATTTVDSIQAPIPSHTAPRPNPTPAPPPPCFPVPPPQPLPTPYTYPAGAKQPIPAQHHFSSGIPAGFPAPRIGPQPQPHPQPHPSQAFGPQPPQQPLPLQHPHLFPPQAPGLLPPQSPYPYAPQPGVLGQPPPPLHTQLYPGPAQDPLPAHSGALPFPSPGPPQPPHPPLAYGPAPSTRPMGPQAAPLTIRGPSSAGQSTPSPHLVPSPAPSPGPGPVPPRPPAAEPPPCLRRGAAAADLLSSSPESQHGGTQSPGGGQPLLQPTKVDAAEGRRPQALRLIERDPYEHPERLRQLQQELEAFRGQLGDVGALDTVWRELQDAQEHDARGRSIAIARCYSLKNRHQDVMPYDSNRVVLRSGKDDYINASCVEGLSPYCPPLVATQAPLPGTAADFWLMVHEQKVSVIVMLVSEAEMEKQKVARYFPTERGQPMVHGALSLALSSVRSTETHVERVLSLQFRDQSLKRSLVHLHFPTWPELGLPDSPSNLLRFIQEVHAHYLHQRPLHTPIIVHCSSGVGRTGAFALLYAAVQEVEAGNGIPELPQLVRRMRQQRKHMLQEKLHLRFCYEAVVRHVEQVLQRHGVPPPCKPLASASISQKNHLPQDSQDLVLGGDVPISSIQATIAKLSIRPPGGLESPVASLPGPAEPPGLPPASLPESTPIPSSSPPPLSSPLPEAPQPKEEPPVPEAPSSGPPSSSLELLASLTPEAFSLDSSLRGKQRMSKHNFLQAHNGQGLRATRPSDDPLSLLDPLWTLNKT
# Chain of UniProt P60673 (P60673 whole entry, looked up): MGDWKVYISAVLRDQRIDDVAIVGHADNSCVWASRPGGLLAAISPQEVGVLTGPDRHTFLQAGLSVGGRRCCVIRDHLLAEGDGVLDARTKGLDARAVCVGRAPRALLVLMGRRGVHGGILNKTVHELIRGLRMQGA
# Chain of UniProt Q9H2H8 (Q9H2H8 whole entry, looked up): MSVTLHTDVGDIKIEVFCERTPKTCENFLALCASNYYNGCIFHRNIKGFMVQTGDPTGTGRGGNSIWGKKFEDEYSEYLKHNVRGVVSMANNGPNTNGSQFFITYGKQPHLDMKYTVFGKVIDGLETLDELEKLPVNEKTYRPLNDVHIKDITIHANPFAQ
# Chain of UniProt O60927 (O60927 whole entry, looked up): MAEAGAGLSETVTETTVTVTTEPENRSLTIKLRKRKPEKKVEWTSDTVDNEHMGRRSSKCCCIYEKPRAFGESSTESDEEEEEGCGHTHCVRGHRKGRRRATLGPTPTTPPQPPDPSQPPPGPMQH
Target,log2 fold change [1],log2 fold change [2],log2 fold change [3],log2 fold change [4],log2 fold change [5]
PIR (UniProt O00625),0.015,0.035,-0.049,-0.013,-0.035
PDCD6IP (UniProt Q8WUM4),0.065,-0.332 (active),-0.005,0.009,-0.009
PIP4K2C (UniProt Q8TBX8),0.021,-0.07,0.425 (active),0.063,0.004
PDXK (UniProt O00764),-0.005,0.073,-0.008,0.026,-0.009
PRPF6 (UniProt O94906),0.002,-0.262 (active),0.047,0.004,0.026
PRKCSH (UniProt P14314),0.002,0.141,-0.015,-0.001,0.001
PICALM (UniProt H0YEH1),-0.048,0.037,-0.045,-0.075,-0.237
PRPH isoform 2 (UniProt P41219),0,0.112,0.001,-0.098,-0.052
PLA2G4B isoform 6 (UniProt P0C869),-0.008,0.002,-0.017,0.264,0.06
POC5 (UniProt Q8NA72),-0.128,-0.36 (active),-0.021,0.02,-0.184
PTPN23 (UniProt Q9H3S7),-0.011,-0.266 (active),-0.007,0,0.009
PLK1 (UniProt P53350),0.027,-0.638 (active),0.005,0.022,0.072
PIP4K2A (UniProt P48426),0.027,0.024,0.225,0.007,-0.029
PXMP4 (UniProt Q9Y6I8),0.038,0.295,0.134,0.021,-0.004
PHKA2 (UniProt P46019),0.017,-0.29 (active),0.105,-0.048,-0.012
PHKG2 (UniProt P15735),-0.029,0.013,0.008,-0.022,0.026
PRKAR2A (UniProt P13861),0.005,-0.037,-0.008,-0.06,-0.035
PIK3R2 (UniProt O00459),-0.007,-0.245,0.201,-0.029,-0.092
PREP (UniProt P48147),0.006,-0.153,0.008,-0.01,0.014
PCBP2 isoform 3 (UniProt Q15366),-0.071,-0.252 (active),0.042,-0.035,0.01

Target,log2 fold change [1],log2 fold change [2],log2 fold change [3],log2 fold change [4],log2 fold change [5]
PPIL3 (UniProt Q9H2H8),0.084,-0.155,-0.022,0.029,-0.016
PFKFB3 isoform 4 (UniProt Q16875),0.025,-0.34 (active),0.108,0.017,-0.006
POLA1 (UniProt P09884),0.009,-0.293 (active),-0.019,0.006,-0.016
PCF11 (UniProt O94913),0.043,-0.339 (active),-0.023,-0.001,0.016
PDPK1 (UniProt O15530),-0.056,-0.246,0.09,0.004,-0.007
PI4K2A (UniProt Q9BTU6),-0.006,-0.005,0.074,-0.009,0.001
PHKA1 (UniProt P46020),0.002,-0.223 (active),0.184,-0.001,-0.01
PDXDC1 (UniProt Q6P996),-0.041,-0.233 (active),0.038,0.018,-0.019
PTS (UniProt Q03393),0.053,0.006,0.009,-0.151,0.032
PRKCSH isoform 2 (UniProt P14314),-0.046,0.126,-0.057,-0.019,0.037
PTK2 (UniProt Q05397),-0.017,-0.137,0,-0.056,0.175
PMPCA (UniProt Q10713),0.031,0.033,-0.044,0.003,-0.019
PWP2 (UniProt Q15269),0.007,-0.547 (active),0.029,-0.014,0.019
POM121C (UniProt A8CG34),,0.077,-0.196,,
PPP2R3C (UniProt Q969Q6),-0.019,-0.362,0.086,,0.074
PHF14 (UniProt O94880),-0.062,,,,0.039
PLEKHA5 isoform 6 (UniProt Q9HAU0),-0.029,-0.305 (active),-0.003,-0.016,0.022
PIP4K2B (UniProt P78356),0.005,0.074,0.221,0.073,-0.013
PCBP2 (UniProt F8VRH0),,-0.982 (active),-0.441,0.006,
POLR2F (UniProt U3KPV3),,,,,-0.113

Target,log2 fold change [1],log2 fold change [2],log2 fold change [3],log2 fold change [4],log2 fold change [5]
NA (UniProt Q4G0T1),,-0.027,0.092,-0.036,
PSTPIP2 (UniProt Q9H939),0.046,-0.312 (active),0.04,0.017,-0.005
PYURF (UniProt Q96I23),-0.346 (active),-0.007,-0.001,-0.055,-0.048
POLR2G (UniProt P62487),0.001,0.116,-0.043,-0.03,0.014
PRADC1 (UniProt Q9BSG0),,0.07,-0.041,-0.012,
PFN3 (UniProt P60673),0.158,,,-0.142,-0.134
PICALM (UniProt H0YCY1),,0.202,-0.07,,
PRG4 (UniProt Q92954),,,,-0.145,
PPP1R14C (UniProt Q8TAE6),-0.061,,,,-0.046
PTK2 isoform 2 (UniProt Q05397),,-0.056,0.046,,0.007
PICALM (UniProt Q13492),0.02,0.048,0.003,-0.019,-0.005
PECR (UniProt Q9BY49),,,,,0.115
PFN1 (UniProt I3L3D5),,,,,-0.194
PFN1 (UniProt P07737),-0.006,0.083,-0.004,-0.014,0.006
PHC1 (UniProt P78364),0.042,,,0.151,0.073
PPP1R11 (UniProt O60927),,-0.31 (active),0.034,0.028,-0.029
PDE2A (UniProt O00408),0.195,0.117,0.022,0.071,0.01
PIK3R1 (UniProt P27986),-0.035,-0.206,0.213,0.022,0.03
PMS1 (UniProt P54277),0.01,-0.342 (active),0.018,0.026,-0.011
"PDIA4, A0A499FI48",,,,0.045,
